Screening results (PubChem)
This excerpt belongs to a sample that is enriched for hits.
CtBP-E1A blk: blocks the CtBP interaction with E1A; AlphaScreen GST-E1A/His-CtBP binding, 1536-well; active compounds read low; activity change, % (no concentration beside the values); 0.49% of 340,000 active; AID 651724; in the data active means activity change below about -65%; inconclusive means mostly about -30% to -63%
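In 5 uL wells, 23 nL compound meets equimolar GST-E1A and His-CtBP (5X stock 125 nM each) for 2 h, 37 °C. Beads (5X, 50 ug/mL) then 1 h, 37 °C, dark.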
GALK inh: galactokinase (human) inhibition; Purified GALK, Kinase-Glo residual ATP luminescence; Potency, µM (highest dose often 57.5 µM), usual class: inhibitors; 0.007% of 270,000 active; AID 1868
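Quantitative HTS: GALK 5 nM, ATP 35 uM, galactose 100 uM, 1 h room temperature, then luciferase-based ATP detection.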
KDM4E inh: JMJD2E (human) inhibition. AID 2147. 1.6% of 230,000 active. B2RXH2. Potency, µM (doses to about 57.1 µM), actives largely listed as inhibitors. JMJD2E catalytic domain, FDH-coupled NADH fluorescence (FDH is formaldehyde dehydrogenase); further: nearly all actives have a fitted effect of over 50% in size
Six1-Eya2 blk: Six1/Eya2 interaction inhibition | Q15475+O00167 | AlphaScreen GST-Six1/His-Eya2 binding, biochemical; active compounds read low | activity change, % (no concentration beside the values) | 0.56% of 360,000 active | AID 651725; in the data active means activity change below about -65%; inconclusive means mostly about -30% to -63%
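GST-Six1 + His-Eya2 (5X stock: 250/500 nM); Tris pH 8.0, 300 mM NaCl, 0.05% BSA, 0.02% Tween 20; GSH donor/Ni acceptor beads; 1 h 37 °C dark; AlphaScreen readout.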
Anesthetic bind: candidate novel general anesthetic via apoferritin binding; P02791; apoferritin/1-aminoanthracene competitive binding, fluorescence; Potency, µM (titrated, usually from 77.5 µM), actives largely listed as inhibitors; 0.074% of 350,000 active; further: nearly all actives have a fitted effect of over 20% in size
Target sequence (P02791 2-175 limits assumed): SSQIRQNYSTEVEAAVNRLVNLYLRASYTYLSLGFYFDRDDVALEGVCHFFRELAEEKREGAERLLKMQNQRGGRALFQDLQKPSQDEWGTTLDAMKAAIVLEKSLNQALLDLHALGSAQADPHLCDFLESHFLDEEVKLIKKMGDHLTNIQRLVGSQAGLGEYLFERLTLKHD
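In PBS, apoferritin at 10 uM is loaded with 1-AMA from a 50% saturated solution. After 10 min of compound exposure at ambient temperature, reduced 535 nm fluorescence indicates probe displacement.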
Eya2 phos inh: Eya2 (human) phosphatase inhibition | O00167 | 0.006% of 330,000 active | Potency, µM (top dose mostly 76.9 µM), most hits filed as inhibitors | recombinant Eya2, OMFP fluorescence dephosphorylation (OMFP is methylfluorescein phosphate)
Target sequence (O00167 whole entry, looked up): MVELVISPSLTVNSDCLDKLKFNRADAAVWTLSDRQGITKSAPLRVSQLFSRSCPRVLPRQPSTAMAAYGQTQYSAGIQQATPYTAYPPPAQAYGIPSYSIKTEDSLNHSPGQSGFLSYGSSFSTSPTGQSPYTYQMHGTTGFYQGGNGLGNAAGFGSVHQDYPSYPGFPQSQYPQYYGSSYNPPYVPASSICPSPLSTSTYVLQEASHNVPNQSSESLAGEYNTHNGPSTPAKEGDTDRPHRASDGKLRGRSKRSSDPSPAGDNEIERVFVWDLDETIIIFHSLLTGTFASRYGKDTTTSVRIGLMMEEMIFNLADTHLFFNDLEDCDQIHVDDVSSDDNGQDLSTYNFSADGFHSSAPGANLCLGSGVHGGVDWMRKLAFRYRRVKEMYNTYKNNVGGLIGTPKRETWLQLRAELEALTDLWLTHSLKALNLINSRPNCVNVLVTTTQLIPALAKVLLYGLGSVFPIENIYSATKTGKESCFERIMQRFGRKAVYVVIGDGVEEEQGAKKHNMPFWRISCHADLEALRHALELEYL
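Eya2 protein (added as 0.2 uM solution) was preincubated with compound for 10 min at ambient temperature in 50 mM HEPES pH 7.5, 50 mM NaCl, 5 uM MgCl2, 0.05% BSA, 1 mM DTT. OMFP (added at 50 uM) then reacted 10 min; fluorescence read at 485/525 nm.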
Numbers stand for hits; n = inactive; u = inconclusive; x = not tested or not shown; ! = not confirmed by another sample; [ ] = remark or other dose. Unless noted, the call rests on the fitted dose curve; in most records, active means well fitted curve in the direction sought with a large enough effect; inconclusive means small, poorly fitted or top-dose-only effect, or another doubt; inactive means no such curve, though single readings can be large; an effect the other way counts as inactive or inconclusive.

SMILES	CtBP-E1A blk	GALK inh	KDM4E inh	Six1-Eya2 blk	Anesthetic bind	Eya2 phos inh
COc1ccc([C@@H]2CNC(=O)C2)cc1OC1CCCC1	x	x	n	x	n	x
CCCC(=O)NC(c1ccc(Cl)cc1)c1ccc2cccnc2c1O (stereo not given)	-76.5	n	x	-70.5	n	n
O=C(O)c1cccc(N2C(=O)/C(=C/c3ccc(SCc4ccc(Cl)cc4)o3)SC2=S)c1	n	n	22.4µM	u	n	n
COc1cc(/C=N/Nc2nc3ccccc3s2)cc([N+](=O)[O-])c1O	x	n	n	-81.8	n	u
O=C(NNC(=O)C12CC3CC(CC(C3)C1)C2)c1cnccn1	n	n	n	n	n	n
CCCCCCCC/C=C\CCCCCCCC(=O)NCCc1ccc(O)c(O)c1	n	x	20µM!	n	x	u
CC1=NN(c2ccccc2)C(=O)/C1=C/c1cccs1	n	n	u	n	n	n
Nc1cccc2c1C(=O)N(C(=O)/C=C/c1ccc(F)cc1)C2=O	-65	n	u	n	n	n
O=C(N/N=C/c1ccccc1)c1cccc2ccccc12	n	x	x	n	x	x
COc1cc2[nH]c(Cl)c([N+](=O)[O-])c2cc1OC	n	n	13µM	n	n	n
Nc1nc2ccc(C(=O)NCCOC(=O)C3CCCCC3)cc2s1	x	n	n	-77	n	n
Cc1ccc2oc3c(c(=O)c2c1)C(c1cccc(O)c1)N(Cc1ccccc1Cl)C3=O (stereo not given)	x	x	x	x	n	x
O=C(NC(=S)NNC(=O)c1ccccc1O)c1ccco1	n	x	7.08µM	-90.6	n	n
CCCCCC1CC(CC(=O)Nc2ccc([N+](=O)[O-])cc2)C(=O)O1 (stereo not given)	x	n	n	n	16µM	n
Cc1ccc(-n2nc(C)c3c2OC(N)=C(C#N)C3c2ccoc2)cc1 (stereo not given)	n	n	10µM	n	n	n[15.4 µM]
CCc1ccc(CNC(=O)Cn2nc(-c3ccccc3)ccc2=O)cc1	n	n	n	n	11.2µM	n
CSc1nn(Cc2ccc(C)cc2)c(N)c1S(=O)(=O)c1ccccc1	x	x	x	x	n	x
CC(=O)c1ccc(N2CCN(CC(=O)Nc3cc(C)on3)CC2)cc1	n	n	n	n	n	n
Oc1ccc(Br)cc1C=Nc1ccc(Cl)cc1	n	n	n	n	n	n
O=C(O)CCCN1C(=O)/C(=C/C=C/c2ccco2)SC1=S	n	n	n	u	n	n
CCOc1ccc(/C=C2\SC(=S)N(CCC(=O)O)C2=O)cc1	n	n	n	n	n	n
O=C(/C=C/c1ccc(O)c(O)c1)c1ccc(S(=O)(=O)N2CCCCCC2)cc1	n	n	28.2µM	n	u	n
CC(=O)NC(c1ccc(Cl)cc1Cl)c1ccc2cccnc2c1O (stereo not given)	-87.7	n	x	-90.1	n	n
O=c1oc2ccccc2nc1/C=C(O)/C=C/c1ccc(F)cc1	n	n	n	n	n	n
COc1cc(/C=N/NC(=O)CCN2CCN(c3ccccc3)CC2)cc(OC)c1OC	-80	n	u	-82	n	n
SMILES	CtBP-E1A blk	GALK inh	KDM4E inh	Six1-Eya2 blk	Anesthetic bind	Eya2 phos inh
C[C@](Cc1ccc(O)c(O)c1)(NN)C(=O)O	x	x	x	x	x	n
COc1cc(OC)cc(C(=O)Oc2ccc(/C=N/Nc3nc4ccccc4s3)cc2OC)c1	n	n	35.5µM	n	n	n
COc1ccccc1-c1ccc2c(c1)C(C)(Cc1cccc(C#N)c1)C(=O)N2 (stereo not given)	n	x	x	n	x	x
CCCCC1=CC2=CC(=O)C(C)(OC(=O)CC)C(=O)C2=CN1CCc1c[nH]c2ccccc12 (stereo not given)	n	n	n[11.4 µM]	n	n	n
FC(F)C(F)(F)C(F)(F)C(F)(F)c1cc(-c2ccccc2)n[nH]1	n	n	n	n	14.1µM	n
CC(=O)c1ccc(C2C=CC(Oc3ccc(F)cc3C)C(CO)O2)cc1 (stereo not given)	x	x	x	x	n[15.3 µM]	x
COC(=O)c1ccc(C(NC(=O)OCc2ccccc2)/C(I)=C/[C@@H](C)C(=O)NCc2ccncc2)cc1 (stereo not given in full)	x	x	n	x	n	x
Cc1ccc(CNC(=O)CN2C(=O)COc3ccc(S(=O)(=O)N4CCC(C)CC4)cc32)cc1	x	x	x	x	n	x
O=C1c2ccccc2C(c2nnnn2Cc2ccccc2)N1Cc1cccc(F)c1 (stereo not given)	n	x	x	n	x	x
COc1ccc2nc(/N=C\N(C)C)sc2c1	n	n	n	n	n	n
O=C(NNC(=O)C12CC3CC(CC(C3)C1)C2)c1ccccn1	n	n	u	-65.7	u	n
CCn1c(SCC(=O)Nc2sc3c(c2C#N)CCC(C(C)(C)C)C3)nnc1-c1ccco1 (stereo not given)	n	n	n	n	28.2µM	n
O=C(CN1CC(=O)Oc2ccccc21)NCc1ccco1	u	n	n	-71.8	n	n
C/C(=N\NC(=O)C1COc2ccccc2O1)c1ccc(C)o1 (stereo not given)	n	n	n	n	n	n
O=c1c(O)cc(C2Oc3cc(O)cc(O)c3CC2O)cc2c(C3Oc4cc(O)cc(O)c4CC3O)cc(O)c(O)c12 (stereo not given)	x	x	25.1µM	x	n	x
O=C(Cn1cnc2ccccc2c1=O)OCC(=O)c1ccc2c(c1)OCCO2	n	n	n	n	15.8µM	n[15.4 µM]
COc1cccc(C2NC(c3cccc(OC)c3O)C(C)C(=O)C2C)c1O (stereo not given)	n	n	20µM	n	n	n
Cc1oc(-c2ccc(C(=O)NCc3ccc(F)cc3)cc2)nc1CS(=O)c1ccccc1 (stereo not given)	x	x	x	x	n	x
CC(C)(C)NC(=O)c1cccc(NC(=O)c2ccco2)c1	n	n	n	n	n	n
COc1ccc(Cl)cc1-c1ccc(C(=O)O)s1	x	x	x	x	n	x
N#Cc1cc([N+](=O)[O-])ccc1NC(=O)COC(=O)CCC1CCCCC1	x	n	n	x	31.6µM	n
COc1ccc(N(C(=O)COc2ccccc2OC)S(=O)(=O)c2ccc(Cl)cc2)cc1	x	x	x	x	n	x
O=C(O)c1cccnc1C(=O)O	n	x	2µM	u	x	n
Cc1cc(C)cc(NCc2cc3c(cc2[N+](=O)[O-])OCO3)c1	n	x	n	u	15.8µM	n
